# Measurements from PubChem BioAssay (Tox21).
# Records with an inconclusive call do not appear. Unmarked numbers belong to inactive results. Active and inactive are the calls of the source. The call rests on the fitted dose curve; in most records, active means well fitted activation curve with a large enough effect in the repeat runs; inconclusive means weak or mixed curves; inactive means no such curve, though single readings can be large or run the other way.
# Target: Aryl hydrocarbon receptor (Homo sapiens) (UniProt P35869)
# Assay: qHTS assay to identify small molecule that activate the aryl hydrocarbon receptor (AhR) signaling pathway (AID 743085); further: nearly all actives have a fitted effect of over 15% in size;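 on activation: HG2L7.5c1 human HepG2 liver cells with stably integrated DRE-driven firefly reporter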
# Conditions: HepG2 AhR-luc (HG2L7.5c1), luciferase, 24 h; series mostly up to 70.3 µM; activation: at the top concentration
# Source text: U.S. Tox21 Program National Center for Advancing Translational Sciences [NCATS] NIH Chemical Genomics Center [NCGC] U.S. Environmental Protection Agency [EPA] National Institutes of Environmental Health Sciences [NIEHS] National Toxicology Program [NTP] U.S. Food and Drug Administration [FDA] Tox21 Assay overview: The Aryl hydrocarbon Receptor (AhR), a member of the family of basic helix-loop-helix transcription factors, is crucial to adaptive responses to environmental changes. AhR mediates cellular responses to environmental pollutants such as aromatic hydrocarbons through induction of phase I and II enzymes but also interacts with other nuclear receptor signaling pathways. A cell based HepG2-AhR-luc assay (HG2L7.5c1 cell line, developed by Dr. Michael S. Denison, University of California at Davis, was used to assess the activation of AhR. HepG2 (human hepatocellular carcinoma) cells were stably transfected with an Ah receptor-responsive firefly luciferase reporter gene plasmid containing 20 dioxin responsive elements and luciferase reporter gene. Increased luciferase activity can be used to identify the compounds that induce AhR activation.
# Tox21 Assay Protocol Summary: 4000 cells in 5 uL/well were dispensed into white wall/solid bottom 1536-well plates using a Multidrop Combi (Thermo Fisher Scientific Inc., Waltham, MA) dispenser. After the assay plates were incubated at 37C for 5 h, 23 nL of compound or DMSO vehicle was transferred to the assay plates by a pintool station (Kalypsys, San Diego, CA). The plates were incubated at 37C for 24 hr. After 1 ul/well of CellTiter-Fluor reagent (Promega, Madison, WI) was added into the assay plates using a Flying Reagent Dispenser (FRD) (Aurora Discovery, CA), the assay plates were incubated at 37C for 30 min. The fluorescence intensity in the plates was measured using a ViewLux plate reader (PerkinElmer, Shelton, CT), followed by the addition of 4 uL of ONE-Glo Luciferase Assay reagent (Promega) using an FRD (Aurora Discovery). After the assay plates were incubated at room temperature for 30 min, luminescence intensity was measured using a ViewLux plate reader (Perkin Elmer).
# On the % scale 0 is the no-effect control and ±100 the full control effect; potency means the concentration at half of the fitted maximal effect.
# Sequence of Aryl hydrocarbon receptor (Homo sapiens) (P35869 whole entry, looked up): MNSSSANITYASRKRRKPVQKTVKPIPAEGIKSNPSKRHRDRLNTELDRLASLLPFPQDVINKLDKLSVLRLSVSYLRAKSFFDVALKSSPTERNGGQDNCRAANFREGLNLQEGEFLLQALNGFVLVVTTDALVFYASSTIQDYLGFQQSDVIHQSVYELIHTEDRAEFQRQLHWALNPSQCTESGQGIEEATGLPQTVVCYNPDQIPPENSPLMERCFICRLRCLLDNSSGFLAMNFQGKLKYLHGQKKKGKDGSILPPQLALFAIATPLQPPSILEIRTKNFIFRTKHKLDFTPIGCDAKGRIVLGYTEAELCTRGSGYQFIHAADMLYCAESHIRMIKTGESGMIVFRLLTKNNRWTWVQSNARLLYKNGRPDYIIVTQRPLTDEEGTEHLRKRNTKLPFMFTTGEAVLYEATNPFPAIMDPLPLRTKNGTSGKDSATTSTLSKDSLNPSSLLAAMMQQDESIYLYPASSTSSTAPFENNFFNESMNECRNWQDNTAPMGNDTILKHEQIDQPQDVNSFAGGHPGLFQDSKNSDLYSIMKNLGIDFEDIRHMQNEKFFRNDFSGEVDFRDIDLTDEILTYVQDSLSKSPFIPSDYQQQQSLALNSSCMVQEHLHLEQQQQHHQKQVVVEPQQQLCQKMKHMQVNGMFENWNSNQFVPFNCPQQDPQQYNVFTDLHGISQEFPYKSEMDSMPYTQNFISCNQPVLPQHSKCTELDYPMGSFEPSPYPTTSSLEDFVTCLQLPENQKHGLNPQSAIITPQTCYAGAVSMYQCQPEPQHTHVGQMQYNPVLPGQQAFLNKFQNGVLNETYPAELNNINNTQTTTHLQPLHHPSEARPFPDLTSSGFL
SMILES,activation,Potency
CC(=O)OCCCc1ccccc1,-1.72%,–
CCC(=O)OCCC(C)CCC=C(C)C (stereo not given),0.639%,–
C[C@H]1O[C@H](O[C@H]2[C@H](O)[C@@H](O)[C@@H](O[C@H]3[C@H](O)[C@@H](O)[C@H](O)O[C@@H]3CO)O[C@@H]2CO)[C@H](O)[C@@H](O)[C@@H]1N[C@H]1C=C(CO)[C@@H](O)[C@H](O)[C@H]1O,-1.8%,–
CC(Cl)COP(=O)(OCC(C)Cl)OCC(C)Cl (stereo not given),3.03%,–
F[Si-2](F)(F)(F)(F)F,–,inactive
O=C(Oc1ccccc1C(=O)O)c1ccccc1O,0.0337%,–
CCC(O)C(C)(C)C (stereo not given),-1.24% [at 95 µM],–
Nc1cc(Cl)cc(S(=O)(=O)O)c1O,-0.969% [at 95 µM],–
CC(C)C(=O)c1ccccc1,1.22%,–
Nc1cc(C(=O)O)ccc1Cl,-0.94%,–
O=S1(=O)CCCC1,-0.563% [at 95 µM],–
O=C(c1ccc2c(c1)C(=O)OC2=O)c1ccc2c(c1)C(=O)OC2=O,-1.5%,–
CCCCCCCCCCCCCCCCI,-2.42% [at 32.5 µM],–
CCOC(=O)CCCCCCCCC(=O)OCC,1.74%,–
Cc1cccc(C(=O)O)c1[N+](=O)[O-],1.05%,–
CN=C(NC#N)NCCSCc1csc(N=C(N)N)n1,-1.43%,–
CN(C)CCCNCCC#N,-1.31%,–
CC(C)CCO,-0.303%,–
CCCOC(=O)CCCCC(=O)OCCC,-0.202%,–
CCCCCCCCCCCCCC(=O)OC,-0.408%,–

SMILES,activation,Potency
COc1cc2c3cc1Oc1cc(ccc1O)C[C@@H]1c4c(cc(OC)c(O)c4Oc4ccc(cc4)C[C@@H]3N(C)CC2)CC[N+]1(C)C,-0.632%,–
C=C[Si](C)(C)O[Si](C)(C)C=C,1.45%,–
CCCO,2.8%,–
Cc1cc(O)c2c(c1)C(=O)c1cccc(O)c1C2=O,–,26.7 µM (active)
NC(=O)NC(=O)Cc1ccccc1,-1%,–
CCOC(=O)CC#N,-1.44%,–
C1=C\CC/C=C\CC/1,-1.79% [at 95 µM],–
CC(C)(CO)[C@@H](O)C(=O)NCCCO,-0.119%,–
O=c1[nH]c(=O)c2[nH]c(=O)[nH]c2[nH]1,–,inactive
CCN1CN(CC)CN(CC)C1,1.42%,–
Nc1ccc(S(=O)(=O)NC(=O)c2ccccc2)cc1,-1.69% [at 32.5 µM],–
CC(=O)OC(C)c1ccccc1 (stereo not given),-0.391%,–
Cc1oc(=O)oc1CN1CCN(c2cc3c(cc2F)c(=O)c(C(=O)O)c2n3C(C)S2)CC1 (stereo not given),1.81%,–
C[CH2][Ge]([Cl])([CH2]C)[CH2]C,-0.113% [at 95 µM],–
Cc1ccc(S(=O)(=O)NC(=O)NC2CCCCCCC2)cc1,-0.411%,–
CCCCC[Si](OCC)(OCC)OCC,-0.953%,–
NS(=O)(=O)c1cc2c(cc1Cl)NC(CC1CCCC1)NS2(=O)=O (stereo not given),0.531% [at 32.5 µM],–
Oc1ccccc1Cc1ccccc1O,3.41%,–
CCCCCC(=O)OCC,-0.927%,–
CC(C)SCc1ccco1,-0.754% [at 32.5 µM],–
